PubChem BioAssay (NCI)
Several values for one entry are separate records, joined by “and”; a condition that tells them apart may be missing. Equal entries are not always repeated. Compounds without any hit were thinned out: in the full panel of roughly 83,000, 20% have a hit.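 Cells were grown in 96-well plates and exposed to the test compound at a single concentration for 48 hours; results are reported as percent growth, with values below 10 considered active.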 Activity calls are given as the source filed them.

Each compound was assayed on MDA-MB-468 breast (assay: NCI-60 one-dose screen, 48 h (100 = growth as untreated, 0 = no growth, -100 = all killed)). Settings: 10 µM unless noted.
In the case of `C=CCOC(=O)C1=C(C)NC(=O)NC1c1c(Cl)n(C)c2ccccc12` (centres undefined), the growth was 106% (inactive). With `CN1CCN(CCC(=O)Nc2cccc(-n3cc(-c4ccncc4)c(-c4ccc(Cl)c(O)c4)n3)c2)CC1` the growth was 12.7% (inactive). For `Cc1ccc(/C=C2\CN(C(=O)CCN3CCC(=NO)CC3)C/C(=C\c3ccc(C)cc3)C2=O)cc1`, the growth was -54.2% (active). For `COc1ccc(/C=N/OCC(O)CNCc2ccccc2)cc1OC1CCCC1` (centres undefined), the growth was 99.2% (inactive). In the case of `COc1ccc2[nH]c(O)c(C(=Nc3ccc(N(C)C(=O)CN4CCN(C)CC4)cc3)c3ccccc3)c2c1`, the growth was 58.1% (inactive). In the case of `CCOC(=O)c1cc(C(=O)c2ccc(Br)cc2)n2ccc(/C=C/c3cc[n+](CC(=O)c4ccc(OC)cc4)cc3)cc12`, the growth was 66.4% (inactive). For `COc1ccc(C(=O)c2ccc(OC)c(OC)c2OC)cc1`, the growth was -7.95% (active) and -19% (active). In the case of `O=C1C(OCCOc2ccccc2)=C(OCCOc2ccccc2)C(=O)c2ccccc21`, the growth was 72.9% (inactive). With `COC(=O)c1ccc(=O)oc1` the growth was 105% (inactive). In the case of `CC(C)(C)c1cc(C[P+](c2ccc(Cl)cc2)(c2ccc(Cl)cc2)c2ccc(Cl)cc2)cc(C(C)(C)C)c1O`, the growth was 6.75% (active). In the case of `O=C1/C(=C/c2ccc(Cl)cc2)CCC/C1=C\c1ccc(Cl)cc1`, the growth was 67.9% (inactive). For `CCCCCCCCCCCC[n+]1ccccc1`, the growth was -23.6% (active). For `CCCCC/C=C/C(=O)CCc1ccc(O)c(OC)c1`, the growth was 65.8% (inactive). For `CC1=C(C(=O)OCC2CCN(C(=O)OC(C)(C)C)CC2)[C@H](c2cccc(Br)c2)C2=C(CC(C)(C)CC2=O)N1`, the growth was 29.7% (inactive).
